This note sets out measurements from PubChem BioAssay.

Inconclusive results are not listed. For part of these data: Measured potencies and affinities stand elsewhere. The source made the active and inactive calls. Unless noted, cut-off not given; nearly all actives show IC50 up to about 0.91 µM.

Assay [1] can be described thus: antimalarial activity against Dd2 strain (AID 2302;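 active means growth inhibition above 50% at the single 2 µM test dose, taken to imply half-maximal potency below 2 µM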;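 further: 0% = DMSO untreated growth and 100% = chloroquine plus artemisinin killed control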). The conditions noted are these: P. falciparum Dd2 in RBCs, LDH growth readout, 72 h; at 2 µM; stronger effect = higher value.
The target of assay [2] is Calcium-dependent protein kinase 4 (Plasmodium falciparum (isolate 3D7)) (UniProt Q8IBS5). Description: PfCDPK4 kinase inhibitors, biochemical, TCAMS library (AID 1159588). Conditions: recombinant PfCDPK4, Kinase-Glo ATP depletion luminescence. A general note: Kinase-Glo measures the ATP left after a reaction by luminescence.
Assay [3] is described as follows: protection against mutant huntingtin cytotoxicity, PC12 cells, LDH release (AID 1610). The conditions noted are these: PC12 mutant huntingtin toxicity, final LDH at 4 uM, stronger effect = lower value.

Chain of Calcium-dependent protein kinase 4 (Plasmodium falciparum (isolate 3D7)) (Q8IBS5 whole entry, looked up): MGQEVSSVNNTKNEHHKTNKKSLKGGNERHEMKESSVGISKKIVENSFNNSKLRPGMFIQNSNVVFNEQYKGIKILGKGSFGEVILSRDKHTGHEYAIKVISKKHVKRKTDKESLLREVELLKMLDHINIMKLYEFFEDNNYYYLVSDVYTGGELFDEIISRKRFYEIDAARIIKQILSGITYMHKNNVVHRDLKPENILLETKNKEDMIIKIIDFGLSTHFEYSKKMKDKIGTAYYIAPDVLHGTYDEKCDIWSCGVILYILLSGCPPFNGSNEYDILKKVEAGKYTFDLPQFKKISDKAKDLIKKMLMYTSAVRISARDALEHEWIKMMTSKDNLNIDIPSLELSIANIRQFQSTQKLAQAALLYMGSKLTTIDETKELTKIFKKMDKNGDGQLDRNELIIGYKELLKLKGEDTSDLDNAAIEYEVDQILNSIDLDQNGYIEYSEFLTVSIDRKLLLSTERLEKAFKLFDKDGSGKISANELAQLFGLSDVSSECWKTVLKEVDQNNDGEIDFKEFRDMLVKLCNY

Regarding `COc1cc(Cc2cnc(N)nc2N)cc(OC)c1OC`, the growth inhibition in assay [1] is 2% (inactive). Further, the result in assay [2] was inactive.

Consider `CC(C)(C)c1ccc(C(O)CCCN2CCC(C(O)(c3ccccc3)c3ccccc3)CC2)cc1` (stereo unspecified), for which, in assay [3], the normalised LDH release came to 1.

With `O=c1ccc2ccc(O)c(O)c2o1`, the result in assay [2] was inactive.

Consider `COc1ccc(C[C@H](N)C(=O)N[C@H]2[C@@H](O)[C@H](n3cnc4c(N(C)C)ncnc43)O[C@@H]2CO)cc1`, for which the growth inhibition in assay [1] is 91% (active). Moreover, in assay [2], the result was inactive.
